The values that follow come from PubChem BioAssay.

Assay [1] deals with Plasmodium falciparum Sir2 (PF13_0152, Sir2A). The assay can be described thus: Plasmodium falciparum Sir2A binding compounds – biochemical, small-molecule microarray, 635 nm fluorescence, primary screen (AID 1098).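 Note: score merges spot fluorescence intensity with its signal-to-noise ratio.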 As to conditions: fluorescence 635 nm, higher = more signal.
Assay [2] in a line: probe aDKK1 binding to arrayed compounds – biochemical, biotinylated probe, 635/667 nm fluorescence, primary screen (AID 1099).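 Note: score merges 667nm spot fluorescence with signal to noise across triplicate slides.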 As to conditions: small-molecule microarray, higher = more signal.
Assay [3] is described as follows: probe aCHRDL2 binding to arrayed compounds – biochemical, biotinylated probe, 635/667 nm fluorescence, primary screen (AID 1100). As to conditions: small-molecule microarray, higher = more signal.
The nature of assay [4]: change in splice reporter luminescence, either direction, cell-based, HEK293, spliceosome inhibition project, primary screen (AID 1101).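 Note: HEK293 cells carrying a splicing-competent luciferase reporter gene; test concentration not given here.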 To be noted: HEK293 splicing luciferase reporter, 24 h, higher = more signal, called active from +8 up or from −8 down. Background: Reporter assays use an easily measured gene product as a stand-in for the process of interest.
For assay [5], the target named is Fibroblast growth factor 10 (Homo sapiens) (UniProt O15520). Kind of assay: compounds binding fibroblast growth factor 10 – biochemical, small-molecule microarray, 635 nm fluorescence, primary screen (AID 1102). As to conditions: FGF10 binding, fluorescence 635 nm, higher = more signal.
Chain of Fibroblast growth factor 10 (Homo sapiens) (O15520 whole entry, looked up): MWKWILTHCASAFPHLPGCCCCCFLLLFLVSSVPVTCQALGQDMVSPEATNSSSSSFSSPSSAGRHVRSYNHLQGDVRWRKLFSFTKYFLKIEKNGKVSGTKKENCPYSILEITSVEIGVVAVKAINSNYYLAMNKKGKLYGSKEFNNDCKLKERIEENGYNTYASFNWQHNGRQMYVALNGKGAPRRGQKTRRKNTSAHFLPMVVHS
In assay [6] the test system is glycogen synthase kinase-3 (GSK3A per assay name; protocol says GSK3B). The assay can be described thus: compounds binding glycogen synthase kinase-3 – biochemical, small-molecule microarray, 635 nm fluorescence, GSK3A, primary screen (AID 1103). Note: the record names both GSK3A and GSK3B. As to conditions: fluorescence 635 nm, higher = more signal.
Assay [7] deals with Epidermal growth factor receptor (Homo sapiens) (UniProt P00533). Kind of assay: compounds binding epidermal growth factor receptor – biochemical, small-molecule microarray, 635 nm fluorescence, primary screen (AID 1104).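 Note: score merges 667 nm emission intensity with spot signal to noise over triplicate slides.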 To be noted: EGFR binding, higher = more signal.
Chain of Epidermal growth factor receptor (Homo sapiens) (P00533 whole entry, looked up): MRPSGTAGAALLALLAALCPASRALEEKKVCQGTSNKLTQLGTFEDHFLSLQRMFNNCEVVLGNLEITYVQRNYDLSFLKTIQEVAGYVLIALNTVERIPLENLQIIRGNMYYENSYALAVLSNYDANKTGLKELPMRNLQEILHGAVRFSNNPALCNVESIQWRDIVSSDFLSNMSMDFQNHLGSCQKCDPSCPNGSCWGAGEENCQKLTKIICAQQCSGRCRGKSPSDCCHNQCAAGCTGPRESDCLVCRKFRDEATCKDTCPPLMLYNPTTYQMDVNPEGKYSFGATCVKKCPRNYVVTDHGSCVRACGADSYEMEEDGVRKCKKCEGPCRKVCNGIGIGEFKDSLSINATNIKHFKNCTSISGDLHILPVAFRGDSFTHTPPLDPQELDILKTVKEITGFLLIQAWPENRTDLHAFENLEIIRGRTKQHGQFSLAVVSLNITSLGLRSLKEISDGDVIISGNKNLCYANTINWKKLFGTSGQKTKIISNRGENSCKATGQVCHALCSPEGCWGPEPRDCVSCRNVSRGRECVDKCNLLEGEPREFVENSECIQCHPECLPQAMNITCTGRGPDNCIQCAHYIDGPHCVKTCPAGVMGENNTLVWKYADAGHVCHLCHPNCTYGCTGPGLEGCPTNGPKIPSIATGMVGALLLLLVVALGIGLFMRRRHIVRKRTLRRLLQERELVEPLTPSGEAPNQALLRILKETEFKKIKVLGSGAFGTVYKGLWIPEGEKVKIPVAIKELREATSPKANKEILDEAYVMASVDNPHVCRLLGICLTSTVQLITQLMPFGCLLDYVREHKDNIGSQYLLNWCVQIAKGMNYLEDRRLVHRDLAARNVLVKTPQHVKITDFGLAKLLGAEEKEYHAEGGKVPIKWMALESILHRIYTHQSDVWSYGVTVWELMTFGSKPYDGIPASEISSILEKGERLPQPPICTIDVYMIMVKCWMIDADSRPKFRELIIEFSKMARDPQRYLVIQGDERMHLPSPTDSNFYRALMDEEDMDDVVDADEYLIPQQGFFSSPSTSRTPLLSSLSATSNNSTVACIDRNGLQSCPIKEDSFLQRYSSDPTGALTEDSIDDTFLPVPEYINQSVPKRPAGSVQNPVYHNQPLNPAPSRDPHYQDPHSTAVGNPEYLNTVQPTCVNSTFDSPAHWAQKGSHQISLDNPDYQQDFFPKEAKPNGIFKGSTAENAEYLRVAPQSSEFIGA
In assay [8] the target is Follistatin-related protein 3 (Homo sapiens) (UniProt O95633). Kind of assay: compounds binding follistatin-related protein 3 – biochemical, small-molecule microarray, 635 nm fluorescence, primary screen (AID 1105).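 Note: score merges emission near 667 nm and signal to noise per printed spot across three slides.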 As to conditions: FSTL3 binding, higher = more signal.
Chain of Follistatin-related protein 3 (Homo sapiens) (O95633 whole entry, looked up): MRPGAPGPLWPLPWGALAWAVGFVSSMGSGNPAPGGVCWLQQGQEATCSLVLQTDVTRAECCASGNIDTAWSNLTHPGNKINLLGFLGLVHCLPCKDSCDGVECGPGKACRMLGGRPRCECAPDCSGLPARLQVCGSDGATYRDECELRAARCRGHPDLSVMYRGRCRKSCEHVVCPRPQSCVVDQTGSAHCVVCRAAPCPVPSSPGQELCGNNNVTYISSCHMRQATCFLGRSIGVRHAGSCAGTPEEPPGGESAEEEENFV
In assay [9] the target is Dickkopf-related protein 1 (Homo sapiens) (UniProt O94907). The assay can be described thus: small molecules binding DKK1 protein – biochemical, small-molecule microarray, 635 nm fluorescence scan, primary screen (AID 1106).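 Note: score merges emission near 667 nm with signal to noise over three replicate slides.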 As to conditions: higher = more signal.
Chain of Dickkopf-related protein 1 (Homo sapiens) (O94907 whole entry, looked up): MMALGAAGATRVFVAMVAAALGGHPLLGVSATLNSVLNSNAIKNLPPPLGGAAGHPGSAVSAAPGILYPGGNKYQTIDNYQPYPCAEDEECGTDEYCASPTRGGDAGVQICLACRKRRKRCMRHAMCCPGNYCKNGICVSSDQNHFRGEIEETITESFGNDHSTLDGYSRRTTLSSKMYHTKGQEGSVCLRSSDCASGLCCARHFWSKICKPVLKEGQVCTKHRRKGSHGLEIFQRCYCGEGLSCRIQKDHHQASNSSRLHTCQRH
The subject of assay [10] is Inhibin beta A chain (activin A). Kind of assay: small molecules binding activin A – biochemical, small-molecule microarray, 635 nm fluorescence scan, primary screen (AID 1107).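 Note: mouse activin A protein probed at 4.33 µg/mL on printed slides; score merges bound-protein fluorescence near 667 nm with spot signal-to-noise.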 To be noted: INHBA, higher = more signal.
Assay [11] concerns Human papillomavirus type 1a protein E7 (residues 44-93). The assay can be described thus: small molecules binding HPV E7 44-93 – biochemical, small-molecule microarray, residues 44-93, 635 nm fluorescence, primary screen (AID 1108).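 Note: E7 fragment applied at 1 µg/mL in TBST for 1 h at 4 C; score combines spot fluorescence with its signal to noise ratio.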 As to conditions: fluorescence 635 nm, higher = more signal.
Assay [12] in a line: hepatitis C replication reporter changes, two-sided – Huh7 cells, luciferase reporter, HCV replication inhibitor project, primary screen (AID 1109).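 Note: huh7 hepatoma cells harbouring a luciferase neomycin HCV replicon reporter; luciferase luminescence as measure of HCV replicon replication; test concentration not given here.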 As to conditions: Huh7 HCV replicon luciferase reporter, 48 h; higher = more signal.
Assay [13] has as its target Left-right determination factor 2 (Homo sapiens) (UniProt O00292). The assay can be described thus: small molecules binding LEFTY2 protein – biochemical, small-molecule microarray, 635 nm fluorescence scan, primary screen (AID 1110). To be noted: higher = more signal.
Assay [14] deals with Calmodulin-1 (Homo sapiens) (UniProt P0DP23). The assay can be described thus: small molecules binding calmodulin-1 with EGTA – biochemical, small-molecule microarray, Cy5-labelled CALM1, profiling panel (AID 1111).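 Note: labelled calmodulin applied in Tris saline Tween buffer holding calcium plus EGTA and DTT.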 To be noted: Cy5-CALM1 binding fluorescence, higher = more signal.
The target is the same in assay [15]. Kind of assay: small molecules binding Ca-loaded calmodulin-1 – biochemical, small-molecule microarray, Cy5-labelled CALM1, plus calcium, artefact control for SMM control-protein annotation, profiling panel (AID 1112).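 Note: score merges spot fluorescence with signal to noise from triplicate slides.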 As to conditions: Cy5-CALM1 binding fluorescence, higher = more signal.
Assay [16] in a line: probe aWnt5a binding to arrayed compounds – biochemical, biotinylated probe, 635/667 nm fluorescence, primary screen (AID 1113).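 Note: score merges 667 nm fluorescence intensity with signal-to-noise per printed feature.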 To be noted: small-molecule microarray, higher = more signal.
Assay [17] can be described thus: probe aShh binding to arrayed compounds – biochemical, biotinylated probe, 635/667 nm fluorescence, primary screen (AID 1114).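 Note: probe is biotin-labelled aShh protein from a stem cell growth factor screen; measures binding of labelled protein to compounds printed on the slide; score merges feature fluorescence at 667 nm with signal-to-noise.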 As to conditions: small-molecule microarray, higher = more signal.
Assay [18] can be described thus: probe aNog binding to arrayed compounds – biochemical, biotinylated probe, 635/667 nm fluorescence, primary screen (AID 1115).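 Note: probe is biotinylated aNog protein used at 0.15 µg/mL for 1 h at 4 C; z-score combines 667 nm fluorescence of each spot with its signal to noise.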 To be noted: small-molecule microarray, higher = more signal.
In assay [19] the target is Torsin-1A-interacting protein 1 (Homo sapiens) (UniProt Q5JTV8). The assay can be described thus: compound microarray binding of lysate hLAP1 – cell lysate, small-molecule microarray, COS7 lysate, 635/667 nm fluorescence, primary screen (AID 1116). As to conditions: 635 nm fluorescence, higher = more signal.
Chain of Torsin-1A-interacting protein 1 (Homo sapiens) (Q5JTV8 whole entry, looked up): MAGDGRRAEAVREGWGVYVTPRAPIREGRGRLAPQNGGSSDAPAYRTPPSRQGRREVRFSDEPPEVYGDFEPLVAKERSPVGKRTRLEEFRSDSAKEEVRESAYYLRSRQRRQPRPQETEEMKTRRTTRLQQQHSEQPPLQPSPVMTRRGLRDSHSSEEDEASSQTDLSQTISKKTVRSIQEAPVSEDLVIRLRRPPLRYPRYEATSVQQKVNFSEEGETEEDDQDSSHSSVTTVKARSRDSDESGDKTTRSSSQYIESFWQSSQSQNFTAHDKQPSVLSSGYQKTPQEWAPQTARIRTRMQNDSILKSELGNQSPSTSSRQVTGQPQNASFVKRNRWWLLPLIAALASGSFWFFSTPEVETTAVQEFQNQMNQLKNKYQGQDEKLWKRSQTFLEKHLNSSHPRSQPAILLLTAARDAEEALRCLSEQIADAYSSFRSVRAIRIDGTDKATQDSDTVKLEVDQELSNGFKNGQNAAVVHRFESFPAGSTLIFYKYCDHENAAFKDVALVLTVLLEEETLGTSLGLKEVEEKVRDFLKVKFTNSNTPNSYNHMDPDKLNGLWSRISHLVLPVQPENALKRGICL
The target in assay [20] is Alpha-bungarotoxin (Bungarus multicinctus) (UniProt P60615). The assay can be described thus: compounds binding labelled alpha-BTX control protein – biochemical, small-molecule microarray, Alexa647 label, 635/667 nm fluorescence, artefact control for SMM control protein annotation, profiling panel (AID 1117). To be noted: alpha-BTX-A647 binding fluorescence, higher = more signal.
Chain of Alpha-bungarotoxin (Bungarus multicinctus) (P60615 whole entry, looked up): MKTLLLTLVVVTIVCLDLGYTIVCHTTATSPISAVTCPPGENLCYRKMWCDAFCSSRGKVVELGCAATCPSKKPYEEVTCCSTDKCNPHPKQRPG

Structures are written as SMILES. Calls of active or inactive are those of the source.

Chain of Left-right determination factor 2 (Homo sapiens) (O00292 whole entry, looked up): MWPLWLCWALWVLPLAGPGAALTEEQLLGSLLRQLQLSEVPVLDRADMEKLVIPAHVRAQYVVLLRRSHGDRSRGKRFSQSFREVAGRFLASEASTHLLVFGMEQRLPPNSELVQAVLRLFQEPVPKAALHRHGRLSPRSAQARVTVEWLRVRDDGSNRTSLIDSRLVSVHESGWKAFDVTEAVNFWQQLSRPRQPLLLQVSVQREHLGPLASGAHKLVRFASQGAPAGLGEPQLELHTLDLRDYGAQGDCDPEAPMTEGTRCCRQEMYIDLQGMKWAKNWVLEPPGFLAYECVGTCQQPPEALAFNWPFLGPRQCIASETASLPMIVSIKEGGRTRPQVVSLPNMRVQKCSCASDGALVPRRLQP

Turning to `C=C(CCCC)C(=O)CC[C@H](OC(=O)c1ccccc1-c1ccccc1C(=O)O)c1ccccc1OCCO`, the composite z-score is 0.855 in assay [1]; -0.475 in assay [2]; -0.336 in [3]; 0.271 in assay [5]; -0.218 in assay [6]; -0.226 in assay [7]. The composite z-score was -0.279 in [8]; 0.145 in assay [9]; 1.28 in assay [10]; 0.166 in assay [11]; -0.171 in [13]; -0.378 in assay [14]. The composite z-score is -0.814 in [15]; -0.0944 in [16]; 0.318 in assay [17]; 0.397 in assay [18]; 0.442 in [19]; 0.26 in assay [20]. Also, the z-score in assay [4] is 2.02 (inactive); in assay [12], -2.31.
Take `CN1C(=O)[C@@]2(Cc3ccccc3)N=C(c3ccc(OCCCO)cc3)O[C@H]2c2ccccc21`: the composite z-score in [1] stood at 0.318; in [2] it was 0.428; in [3], 1.02; in [5], 1.3; in assay [6] it was 1.32; in assay [7], 0.261. Further, the composite z-score was found to be 1.11 in assay [8]; 0.191 in assay [9]; 1.16 in assay [10]; 1.3 in assay [11]; 0.879 in assay [13]; 0.329 in assay [14]. Further, the composite z-score is 0.458 in assay [15]; -0.0495 in assay [16]; 0.0372 in assay [17]; 1.26 in assay [18]; 0.344 in assay [19]; 0.846 in [20]. The z-score in assay [4] is -0.528 (inactive); in assay [12] it was -2.57.
`O=C1c2ccccc2[C@](Cc2ccccc2I)(C(=O)NC2CC2)[C@H](c2ccc(CO)cc2)N1Cc1ccccc1C(F)(F)F`: the composite z-score is 1.43 in assay [1]; -0.349 in [2]; 0.768 in assay [3]; 0.535 in assay [5]; -0.265 in assay [6]; -0.922 in assay [7]. For the same compound, the composite z-score is 0.32 in [8]; -0.74 in assay [9]; -0.771 in [10]; 1.45 in assay [11]; -1.16 in assay [13]; 0.463 in assay [14]. Also, the composite z-score in assay [15] is -0.541; in assay [16], -0.0735; in assay [17], -0.147; in [18] it was -0.484; in assay [19], 0.103; in assay [20], 0.968. Further, the results for the z-score in [4] and in [12] were -0.987 (inactive) and -2.2, respectively.
On to `CCc1cccc(NC(=O)O[C@H]2[C@H](OC(=O)Nc3ccccc3)[C@H](OC(=O)Nc3ccccc3)[C@@H](OC)O[C@@H]2CO)c1`, for which the composite z-score in assay [1] was 1.41; in assay [2], 0.22; in [3], 0.55; in assay [5], 1.51; in assay [6], 1.24; in assay [7] it was -0.0045. Also, the composite z-score is 0.833 in [8]; -0.186 in [9]; 0.444 in [10]; 1.44 in assay [11]; 0.0274 in assay [13]; 1.26 in assay [14]. The composite z-score is -0.101 in assay [15]; -0.0006 in [16]; 0.23 in assay [17]; 1.11 in assay [18]; 1.03 in assay [19]; 0.0456 in assay [20]. The z-score is -0.376 (inactive) in assay [4] and -3.86 in [12].
For `Cc1nc2cc(Br)ccc2c(=O)n1Cc1cccc(O)c1`, the composite z-score is 0.547 in assay [1]; -0.136 in [2]; -0.282 in [3]; 0.89 in assay [5]; 0.768 in [6]; 0.416 in assay [7]. Moreover, the composite z-score in assay [8] was 0.782; in assay [9] it was 1.16; in assay [10], -0.022; in [11], 0.804; in assay [13], 0.874; in assay [14] it was 0.523. Moreover, the composite z-score was 0.302 in [15]; -0.0263 in assay [16]; -0.0946 in assay [17]; 0.761 in assay [18]; 1.21 in assay [19]; -0.0871 in assay [20]. Also, the z-score in [4] was -0.0746 (inactive); in assay [12], 0.201.
As to `COc1ccc(C(O)C2C=CC3C(=O)N(c4ccccc4)C(=O)C3N2Nc2ccc(C(C)C)cc2)c2ccccc12` (stereo not given), the composite z-score in [1] amounted to 1.6; in assay [2], 0.661; in assay [3], 0.942; in assay [5] it was 0.839; in assay [6], 1.29; in [7], 0.0751. Besides, the composite z-score is 1.04 in assay [8]; -0.0879 in [9]; 0.87 in assay [10]; 1.39 in assay [11]; -0.146 in assay [13]; 1.17 in assay [14]. Besides, the composite z-score in [15] is 0.922; in assay [16], 0.0068; in assay [17], 0.232; in [18] it was -0.229; in assay [19], 0.865; in assay [20], 2.55. The z-score in assay [4] is 0.48 (inactive); in assay [12] it was -0.716.
